Assay outcomes: PubChem BioAssay, several laboratories
A selection: hits, their analogues and other compounds. The true share with any hit is near 1.4%.
LYPLA1 counter: LYPLA1 (human) inhibition in PME1 counter-screen. recombinant LYPLA1, FP-Rh probe fluorescence polarization. hit rate 0.16% among 320,000. AID 2174. inhibition, % at 5.9 µM;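 active = inhibition above the mean of all tested compounds plus 3 SD, set per campaign, cut at about 14% in these data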;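 also: inhibitors block serine hydrolase probe labeling of LYPLA1 so polarization falls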
Target sequence (O75608 whole entry, looked up): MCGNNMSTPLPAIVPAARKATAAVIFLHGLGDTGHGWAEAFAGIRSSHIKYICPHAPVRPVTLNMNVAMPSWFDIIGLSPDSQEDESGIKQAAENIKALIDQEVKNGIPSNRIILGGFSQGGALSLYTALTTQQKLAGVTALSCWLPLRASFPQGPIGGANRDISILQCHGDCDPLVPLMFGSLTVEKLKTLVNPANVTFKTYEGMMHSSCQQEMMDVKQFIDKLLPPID
LYPLA2 inh: counter-screen for PME1 inhibitors: inhibitors of human LYPLA2 | O95372 | recombinant LYPLA2, FP-Rh probe fluorescence polarization | inhibition, % at 5.9 µM | hit rate 0.38% among 320,000;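 active = inhibition above the screen-wide mean plus 3 SD, limit set per campaign, cut at about 26% in these data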
ZTA DNA inh: counter-screen for EBNA-1 inhibitors: inhibitors of Epstein-Barr virus ZTA; ZTA-DNA binding, fluorescence polarization; hit rate 0.15% among 320,000; inhibition, % at 11 µM; P03206; in the data active = inhibition above about 33%
EBNA-1 inhibitor: blocks EBNA-1 binding to DNA | EBNA-1 DNA binding, fluorescence polarization | inhibition, % at 14.8 µM | hit rate 0.34% among 300,000; in the data active = inhibition above about 28%
LANA-H2B inh: blocks KSHV LANA binding to histone H2A/H2B; cell-free LANA-H2A/H2B peptide, fluorescence polarization; Q9QR71; inhibition, % (test concentration not listed); hit rate 0.6% among 320,000; in the data active = inhibition mostly above about 10%, no sharp cut-off; inactive = mostly below about 6.7%
ZTA inh confirm: confirmation of Epstein-Barr virus ZTA DNA binding inhibitors; shares compounds with ZTA DNA inh; inhibition, % at 11.1 µM; hit rate 30% among 320; Zta-ZRE DNA binding, fluorescence polarization; AID 2361;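 active = mean inhibition across triplicate runs above the hit threshold derived for the original primary screen, cut at about 33% in these data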
EBNA-1 counter: EBNA-1 DNA binding inhibition, counter-screen for ZTA | 320 tested, under 10 active | fluorescence polarization | shares compounds with ZTA DNA inh | inhibition, % at 14.8 µM; call rule not given here
Hits are given with their value; n = inactive; x = no result given.

SMILES | LYPLA1 counter | LYPLA2 inh | ZTA DNA inh | EBNA-1 inhibitor | LANA-H2B inh | ZTA inh confirm | EBNA-1 counter
Cc1ccc([C@H]2C(C(=O)O)=CC[C@@H](c3ccc(Cl)cc3)N2S(=O)(=O)c2ccccc2C)cc1 | x | x | x | x | n | x | x
Cc1cccc(C)c1NC(=S)NCCc1ccccn1 | n | n | 34 | n | n | n | n
COc1cc(/C=C/c2[nH]c(=O)[nH]c(=O)c2[N+](=O)[O-])cc([N+](=O)[O-])c1O | n | n | 36 | n | n | 55 | n
C#CCOCCOCCOCCNc1nc(N2CCN(C(=O)CCCCCCCCCCNC(=O)[C@H](CCCCN)n3cc(C)nn3)CC2)nc(N2CCN(C(=O)CCCCCCCCCCNC(=O)[C@@H]([C@H](C)CC)n3cc(CCCCCN)nn3)CC2)n1 | n | n | 70 | n | n | 44 | n
O=C1CC(c2ccccc2)CC(O)=C1C=NCCN1CCNCC1 (stereo unspecified) | n | n | n | n | n | x | x
C#CCOCCOCCOCCNc1nc(N2CCN(C(=O)C([C@@H](C)CC)n3cc(C(N)CC(C)C)nn3)CC2)nc(N2CCN(C(=O)[C@H](CCC(=O)O)n3cc(C(N)[C@H](C)CC)nn3)CC2)n1 (stereo partly specified) | n | n | 58 | n | n | n | n
C#CCOCCOCCOCCNc1nc(N2CCN(C(=O)CCCCCCCCCCNC(=O)Cn3cc(CCCCCN)nn3)CC2)nc(N2CCN(C(=O)CCCCCCCCCCNC(=O)[C@H](CO)n3cc(CCCCCN)nn3)CC2)n1 | n | n | 50 | n | n | 36 | n
CC(C)(C)c1ccc(C(=O)NNC(=O)CNC(=O)c2cccs2)cc1 | x | x | x | x | n | x | x
O=C(Nc1ccc(C(F)(F)F)cc1)C1CC(=O)N(c2ccc3c(c2)OCCO3)C1 (stereo unspecified) | n | n | 65 | n | n | n | n
CN(C)c1ccc(N/C=C/C(=O)c2ccccc2)cc1 | n | n | 64 | n | n | n | n
O=C(Nc1cccc(C(=O)N2CCCCCC2)c1)c1ccco1 | n | n | 40 | n | n | n | n
C#CCOCCOCCOCCNc1nc(N2CCN(C(=O)CCCCCCCCCCNC(=O)[C@@H](CCSC)n3cc(CCO)nn3)CC2)nc(N2CCN(C(=O)CCCCCCCCCCNC(=O)[C@H]([C@@H](C)CC)n3cc(CCCCCN)nn3)CC2)n1 | n | n | 70 | n | n | 43 | n
O=C(Cc1ccc(NS(=O)(=O)c2ccc(F)cc2)cc1)NCc1cccnc1 | n | n | n | n | n | x | x
CN(C)c1nc(OCCOC(=O)COc2ccc(Cl)cc2Cl)nc(N(C)C)n1 | n | n | n | n | n | x | x
CC(=O)c1cccc(OC(=O)c2ccc3c(=O)n4c(nc3c2)CCC4)c1 | n | n | n | n | n | x | x
Cc1ccc(-n2[nH]c(C)c(C=Nc3ccc4[nH]c(=O)[nH]c4c3)c2=O)cc1C | n | n | 52 | n | n | n | n
O=C(Nc1cccc(C(=O)N2CCN(c3ccccc3)CC2)c1)c1ccco1 | n | n | n | n | n | x | x
CCc1nnc(NC(=O)[C@@H](NC(=O)c2cc(OC)cc(OC)c2)C(C)C)s1 | n | n | 117 | n | n | n | n
Cc1cc(C)c(NC(=O)C2CCCN2C)c(C)c1 (stereo unspecified) | n | n | n | n | n | x | x
COC(=O)[C@]1(Cc2ccccc2)N[C@H](c2ccc(-c3cccc(Cl)c3)cc2)[C@@H]2C(=O)N(C)C(=O)[C@@H]21 | n | n | n | n | n | x | x
Cc1ccccc1Cn1nc(C)c(NC(=O)c2cc(-c3ccco3)on2)c1C | n | n | n | n | n | x | x
O=C(O)c1ccc(-c2ccc(/C=c3/sc4nc5ccccc5n4c3=O)o2)cc1Cl | n | n | 34 | n | n | 53 | n
CC(=O)O/C(=C\c1cn(C(C)=O)c2ccccc12)C(=O)O | n | n | 158 | n | x | n | n
